In assay [1] the test system is MDA-MB-231. Description: cell viability relative to vehicle unstimulated control (fraction); higher = more viable cells. The conditions noted are these: pre-treatment time: 18 h then 24 h IFNg/TNF.
In assay [2] the test system is MDA-MB-231. Briefly: kynurenine production, fold change vs DMSO IFNg/TNF control; higher = more kynurenine produced (less inhibition). Conditions: pre-treatment time: 18 h then 24 h IFNg/TNF. In outline:
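MDA-MB-231 cells were seeded in 96-well plates at 7 × 10^4/well and, 24 h later, pre-treated for 18 h with each natural product in 0.1% DMSO. They were then stimulated for 24 h at 37°C with IFNγ (1 U/ml) and TNF (6.25 ng/ml). Supernatants were treated with trichloroacetic acid and p-dimethylaminobenzaldehyde and read at 492 nm against 0–100 μM standards. Kynurenine production is expressed as fold change over cytokine-stimulated vehicle wells on the same plate and, in the first screening round, averaged across duplicate plates.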

Where a name gives a salt, the structure may show the parent alone. ± gives the standard deviation of the averaged measurements.
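Wherever cell viability relative to vehicle unstimulated control is given: viability of the cells left after supernatant collection, read with Deep Blue dye added for 4 h, as absorbance at 570 nm minus 600 nm.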

As for `CC1=C2[C@@H](OC1=O)[C@H](O)[C@]13[C@H]4C[C@@H](C(C)(C)C)[C@]15[C@@H](OC(=O)[C@@H]5O)O[C@@]23C(=O)O4` [Ginkgolide K] (compound dose: 10 uM), the cell viability in the assay on MDA-MB-231 [1] turned out to be 0.996 ± 0.15. The kynurenine production in the assay with MDA-MB-231 [2] stood at 0.988 ± 0.29.
In the same order, the values of `CC1(C)[C@@H](O[C@H]2O[C@H](C(=O)O)[C@@H](O)[C@H](O)[C@H]2O[C@@H]2O[C@H](C(=O)O)[C@@H](O)[C@H](O)[C@H]2O)CC[C@]2(C)[C@H]3C(=O)C=C4[C@@H]5C[C@@](C)(C(=O)O)CC[C@]5(C)CC[C@@]4(C)[C@]3(C)CC[C@@H]12` [Ammonium glycyrrhizinate] (compound dose: 10 uM) are 0.952 ± 0.033 and 0.801 ± 0.2.
`O=C(O)c1cccnc1` [Nicotinic acid] (compound dose: 10 uM): the cell viability with MDA-MB-231 [1] came to 0.917 ± 0.043. Moreover, the kynurenine production in the assay with MDA-MB-231 [2] worked out at 0.945 ± 0.13.
`COC(=O)[C@@]1(C)CC[C@]2(C(=O)O)CC[C@]3(C)C(=CC[C@@H]4[C@@]5(C)C[C@H](O)[C@H](O)[C@@](C)(CO)[C@@H]5CC[C@]43C)[C@@H]2C1` [Phytolaccagenin] (compound dose: 10 uM): in the assay on MDA-MB-231 [1], the cell viability stood at 0.924 ± 0.049. The kynurenine production in the assay on MDA-MB-231 [2] was 0.875 ± 0.095.
In the same order, the values of `C=C(C=O)[C@H]1CC[C@H](C)[C@H]1C=O` [dolichodial] (compound dose: 10 uM) are 1 ± 0.032 and 0.897 ± 0.018.
On the same counts, the results for `C=C1C(=O)O[C@@H]2CC(C)=C([C@@H](C)CCCOC(C)=O)[C@@H](O)[C@H]12` [Inulicin] (compound dose: 10 uM) are 0.912 ± 0.096 and 1.16 ± 0.15.
On the same counts, the results for `C=C1CC[C@H]2C(=C)CC[C@H]3C(=C)C(=O)O[C@@H]3[C@@H]12` [Dehydrocostus Lactone] (compound dose: 10 uM) are 0.933 ± 0.08 and 0.398 ± 0.079.
With `CC(C)=CCC[C@](C)(O[C@@H]1O[C@H](CO)[C@@H](O)[C@H](O)[C@H]1O)[C@H]1CC[C@]2(C)[C@@H]1[C@H](O)C[C@@H]1[C@@]3(C)CC[C@H](O)C(C)(C)[C@@H]3[C@@H](O)C[C@]12C` [Ginsenoside F1] (compound dose: 10 uM), the cell viability with MDA-MB-231 [1] amounted to 0.982 ± 0.05. Also, the kynurenine production in the assay with MDA-MB-231 [2] is 1.13 ± 0.066.
In the same order, the values of `CO[C@@H]1C=C2[C@@H]3CC(C)(C)CC[C@]3(CO)[C@H](O)C[C@@]2(C)[C@]2(C)CC[C@H]3[C@](C)(CO)[C@@H](O[C@@H]4O[C@H](C)[C@H](O)[C@H](O[C@@H]5O[C@H](CO)[C@@H](O)[C@H](O)[C@H]5O)[C@H]4O)CC[C@]3(C)[C@@H]12` [Saikosaponin B4] (compound dose: 10 uM) are 1.12 ± 0.026 and 0.923 ± 0.21.
Turning to `C[C@@H]1CC[C@@]2(OC1)O[C@H]1C[C@H]3[C@@H]4CC=C5C[C@@H](O[C@@H]6O[C@H](CO)[C@@H](O)[C@H](O[C@@H]7O[C@H](CO)[C@@H](O)[C@H](O)[C@H]7O)[C@H]6O[C@@H]6O[C@@H](C)[C@H](O)[C@@H](O)[C@H]6O)CC[C@]5(C)[C@H]4CC[C@]3(C)[C@H]1[C@@H]2C` [Gracillin] (compound dose: 10 uM), the cell viability in the assay on MDA-MB-231 [1] is 0.0777 ± 0.08. Also, the kynurenine production in the assay with MDA-MB-231 [2] is 0.202 ± 0.016.
`C/C=C1/[C@H](O[C@@H]2O[C@H](CO)[C@@H](O)[C@H](O)[C@H]2O)OC=C(C(=O)OC)[C@H]1CC(=O)OCCc1ccc(O)c(O)c1` [Oleuropein] (compound dose: 10 uM): the cell viability with MDA-MB-231 [1] was 0.978 ± 0.075. In addition, in the assay with MDA-MB-231 [2], the kynurenine production came to 0.733 ± 0.15.
On the same counts, the results for `C=C(CCC=C(C)C)[C@H]1CC[C@]2(C)[C@@H]1[C@H](O)C[C@@H]1[C@@]3(C)CC[C@H](O)C(C)(C)[C@@H]3[C@@H](O[C@@H]3O[C@H](CO)[C@@H](O)[C@H](O)[C@H]3O)C[C@]12C` [Ginsenoside Rk3] (compound dose: 10 uM) are 0.96 ± 0.035 and 0.81 ± 0.11.
In the same order, the values of `C[n+]1cccc(C(=O)[O-])c1` [Trigonelline hydrochloride] (compound dose: 10 uM) are 0.913 and 0.906 ± 0.16.
In the same order, the values of `COC(=O)C1=CO[C@@H](O[C@@H]2O[C@H](CO)[C@@H](O)[C@H](O)[C@H]2O)[C@@H]2[C@@H](C)[C@@H](O)C[C@H]12` [Loganin] (compound dose: 10 uM) are 1.05 ± 0.041 and 1.02 ± 0.18.
Consider `C[C@]1(O)C[C@@H](O)[C@]2(O)C=CO[C@@H](O[C@H]3O[C@H](CO)[C@@H](O)[C@H](O)[C@H]3O)[C@@H]21` [Harpagide] (compound dose: 10 uM), for which the cell viability in the assay with MDA-MB-231 [1] came out at 1.02 ± 0.016. In addition, in the assay with MDA-MB-231 [2], the kynurenine production stood at 0.747 ± 0.068.
For `CC=C1[C@H](O[C@@H]2O[C@H](CO)[C@@H](O)[C@H](O)[C@H]2O)OC=C(C(=O)OC)[C@H]1CC(=O)OC[C@H]1O[C@@H](OCCc2ccc(O)cc2)[C@H](O)[C@@H](O)[C@@H]1O` (stereo in doubt) [Specnuezhenide] (compound dose: 10 uM), the cell viability with MDA-MB-231 [1] was found to be 1 ± 0.026. The kynurenine production with MDA-MB-231 [2] was determined as 0.905 ± 0.21.
On the same counts, the results for `CC(=O)OC/C=C(\C)CCC=C(C)C` [Geranyl acetate] (compound dose: 10 uM) are 1.01 ± 0.065 and 0.882 ± 0.039.
In the same order, the values of `CC1(C)CC[C@]2(C(=O)O)CC[C@]3(C)C(=CC[C@@H]4[C@@]5(C)CC[C@H](O[C@@H]6O[C@H](C(=O)O)[C@@H](O)[C@H](O[C@@H]7OC[C@@H](O)[C@H](O)[C@H]7O)[C@H]6O)C(C)(C)[C@@H]5CC[C@]43C)[C@@H]2C1` [Momordin Ic] (compound dose: 10 uM) are 1.07 ± 0.023 and 0.967 ± 0.2.

The values above are taken from the supplement of paper PMC13094657.
